# A selection: hits, their analogues and other compounds. The true share with any hit is near 2.8%.
# TGFb inhibitor: qHTS for Inhibitors of TGF-b | HepG2 CAGA-GFP TGF-b/SMAD3 reporter, GFP fluorescence, 18 h; TGF-beta stimulated, 500 pg/mL final | Potency, µM (top dose mostly 46.1 µM), inactives show top-dose activity, negative = inhibition, usual class: inhibitors | 1.2% of 410,000 active | AID 588855, 2011; further: on the % scale 0 is the no-effect control and ±100 the full control effect; nearly all actives have a fitted effect of over 65% in size
#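 First, reporter cells (HEPG2 CAGA-GFP) rested 2 h at 37 degrees C. Next, compounds were pinned in and TGF-beta added to 500 pg/mL final. After 18 h, GFP was imaged per cell and summed per well.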
# ATXN2 expr inh: Primary qHTS for Inhibitors of ATXN expression; AID 1745845, 2022; 0.72% of 360,000 active; Potency, µM (series often up to 57 µM), without a hit: at the top dose activity change, negative = inhibition, most hits filed as inhibitors; HEK-293 ATXN2-luciferase reporter, luminescence, 24 h; further: on the % scale 0 is the no-effect control and ±100 the full control effect; nearly all actives have a fitted effect of over 55% in size
#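 qHTS (up to 57 uM final) was run with 24 h compound exposure of reporter cells at 37 °C. Each well was multiplexed: SteadyGlo luminescence measured ATXN2-luciferase expression after a fluorogenic Gly-Phe-AFC viability readout (25 uM final).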
# HTT cytoprotect: qHTS Multiplex Assay to Identify Dual Action Probes in a Cell Model of Huntington: Cytoprotection (ATP); Potency, µM (series often up to 56.4 µM), for inactives: cytoprotection (ATP increase), actives largely listed as activators; PC12 HTT-Q103 induced, cytoprotection, ATP luminescence, 40 h; AID 1471, 2008; 0.14% of 230,000 active; further: % of control where 0% means no effect; nearly all actives have a fitted effect of over 45% in size
#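 Cells were plated at 1500 per well in phenol red-free DMEM with 5% equine and 5% calf serum. Tebufenozide (100 nM final) and compounds were added, then ATPlite reagent, and luminescence was read.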
# HttQ103 aggreg: qHTS Multiplex Assay to Identify Dual Action Probes in a Cell Model of Huntington: Aggregate Formation (GFP). Potency, µM (doses to about 46.1 µM), inactives show top-dose activity change, negative = inhibition, actives largely listed as inhibitors. PC12 HttQ103-GFP aggregates, Acumen cytometry, 40 h. 1.1% of 220,000 active; further: on the % scale 0 is the no-effect control and ±100 the full control effect; nearly all actives have a fitted effect of over 60% in size
#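 PC12 cells stably carrying ecdysone-inducible HTT exon 1 Q103–GFP were induced with tebufenozide (100 nM final) and treated with library compounds in titration. GFP aggregates in lysates were counted by laser scanning cytometry.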
# S2 tox: Viability Counterscreen for Primary qHTS for Inhibitors of ATXN expression; AID 651635, 2014; 0.49% of 400,000 active; Potency, µM (doses to about 56.7 µM), hits mostly cytotoxic; S2 cells (HEK-293 line with an ATXN2-luciferase reporter) viability, CellTiter-Fluor protease fluorescence, 24 h; further: nearly all actives have a fitted effect of over 40% in size
# HepG2 viability: qHTS for Inhibitors of TGF-b: Cytotox Counterscreen; HepG2 CAGA-GFP viability, ATP luminescence, 18 h; Potency, µM (titrated, usually from 46.1 µM), for inactives: top-dose activity change, negative = cytotoxicity, hits mostly cytotoxic; 0.76% of 410,000 active; AID 588856, 2011
#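 HepG2 CAGA-GFP cells (1000/well, DMEM with 1% FBS) received compound, then TGF-beta at 500 pg/mL final, and were incubated 18 hours at 37 degrees C. Viability was read by CellTiter-Glo luminescence. Media-only wells were set as complete cell-killing and DMSO as no toxicity.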
# An asterisk follows results filed as active; i = inactive; ? = inconclusive; . = no result shown; [ ] = another dose, or the depositor's remark. The call rests on the fitted dose curve; in most records, active means well fitted curve in the direction sought with a large enough effect; inconclusive means small, poorly fitted or top-dose-only effect, or another doubt; inactive means no such curve, though single readings can be large; an effect the other way counts as inactive or inconclusive. Potency means the concentration at half of the fitted maximal effect.
SMILES,TGFb inhibitor,ATXN2 expr inh,HTT cytoprotect,HttQ103 aggreg,S2 tox,HepG2 viability
COC(=O)C1=C(C)N(Cc2ccccc2)C(=NCc2ccccc2)N[C@H]1c1cccc(C(F)(F)F)c1,?,?,.,.,.,14µM*
CCCCn1c(CN(C)Cc2ccccc2)nc2c1c(=O)n(C)c(=O)n2C,?,-24%,24%[10 µM],20µM*,i,-20%
O=C1ON=C(c2ccccc2)/C1=C/c1ccc(OS(=O)(=O)c2ccccc2)cc1,-7%,17%,12%[10 µM],?,i,-4%
Cc1nc2cc(NC(=O)[C@@H]3C[C@@H](Sc4ccccn4)CN3Cc3cccc(Cl)c3)ccc2s1,.,.,.,.,i,.
O=C1c2cccc3c([N+](=O)[O-])ccc(c23)C(=O)N1c1ccccn1,0%,14µM*,10%,24%,.,-104%
CC(=O)/C(=C/c1ccccc1)C(=O)Nc1ccccc1C,13µM*,.,-29%,-16%,?,-48%
O=C(Nc1ccc(Cl)c(C(F)(F)F)c1)C1Cc2c(-c3ccc4c(c3)OCO4)ccnc2O1 (stereo unspecified),11µM*,?,.,.,i,-31%
COc1ccc(NC(=S)NNc2ccc([N+](=O)[O-])cc2S(=O)(=O)Nc2ccc(C)cc2C)cc1,?,-36%,-26%[10 µM],?,?,-31%
O=C(CSc1c2c(nc3ccc(Cl)cc13)CCCC2)N1CCN(C(=O)c2ccco2)CC1,?,.,20µM*,.,?,-84%
Cc1ccc2cc(CNCc3cccc4ccccc34)c(N3CCC(O)CC3)nc2c1,.,.,.,.,i,.
COc1ccc(C(=O)/C=C/C(=O)N(CC(=O)NC2CCCCC2)Cc2ccccc2OC)c(O)c1,?,21µM*,-29%[10 µM],-26%[9.22 µM],.,-13%
CCOC(=O)Cn1nnnc1C(CC)N(Cc1cccs1)Cc1cc2cc(C)ccc2[nH]c1=O (stereo unspecified),-17%,3%,2%,-25%,i,-38%
COCC(=O)N1CCc2nc(-c3ccccc3)c3c(c2C1)CO[C@@H](C)C3,.,.,-14%[10 µM],.,.,.
CN[C@H](CC(C)C)C(=O)N[C@H]1C(=O)N[C@@H](CC(N)=O)C(=O)N[C@@H]2C(=O)N[C@H]3C(=O)N[C@H](C(=O)N[C@H](C(=O)O)c4cc(O)cc(O)c4-c4cc3ccc4O)[C@H](O)c3ccc(c(Cl)c3)Oc3cc2cc(c3O[C@@H]2O[C@H](CO)[C@@H](O)[C@H](O)[C@@H]2O[C@H]2C[C@](C)(N)[C@H](O)[C@H](C)O2)Oc2ccc(cc2Cl)[C@H]1O,.,3%,.,.,.,.
CCn1cc(C(=O)NCc2ccccc2)c(=O)c2cc(F)c(N3CCN(C(=O)c4ccco4)CC3)cc21,20µM*,?,-75%,?,i,-49%
CN1CCc2c(cc(O)c(O)c2Cl)[C@H](c2cccc(Cl)c2)C1,.,.,-1%[1.9 µM],.,.,.
O=c1[nH]nnc2sc3c(c12)CCCC3,?,2%,7%[10 µM],11µM*,i,-2%
COc1ccc(CNc2ncc(-c3ccc(F)cc3)n2C)c2ccccc12,?,2µM*,.,.,i,-43%
CCN1/C(=C\C(=S)Nc2ccccc2)Sc2ccccc21,11µM*,-31%,23%[10 µM],17%[9.22 µM],?,-33%
OC[C@@H]1O[C@@H](n2cnc3c(NC4CCCC4)ncnc32)[C@@H](O)[C@H]1O,.,.,-9%[1.9 µM],.,.,.
CC(NC(=O)OC(C)(C)C)C(=O)Oc1cc2oc(=O)cc(-c3ccccc3)c2cc1Cl (stereo unspecified),9%,4%,-27%[10 µM],6.3µM*,.,-3%
CCC(=O)C1=C(O)C(c2cccc(Oc3ccccc3)c2)CCC1=O (stereo unspecified),-23%,.,-6%,10µM*,i,-15%
NCCCn1c(C(=O)c2cc(Cl)c(N)c(Cl)c2)c2ccc([N+](=O)[O-])cc2[n+]1[O-],?,?,.,.,10µM*,-45%
COCCCNC(=O)c1ccc2c3c(onc13)-c1ccccc1C2=O,3.2µM*,?,-45%[10 µM],-28%[9.22 µM],.,-107%
O=S(=O)(Nc1cc(Cl)ccc1-n1cncn1)c1ccccc1Cl,-2%,5%,.,.,i,-14%
SMILES,TGFb inhibitor,ATXN2 expr inh,HTT cytoprotect,HttQ103 aggreg,S2 tox,HepG2 viability
CCCC1=Nc2cc(C(=O)NCCCN3CCN(C)CC3)ccc2Sc2ccccc21,-4%,.,.,.,?,-63%
CC(C)OCCCN1C(=O)c2[nH]nc(-c3ccccc3O)c2C1c1ccccc1F (stereo unspecified),10µM*,.,.,.,.,-47%
Cc1ccc(C(C[N+](=O)[O-])c2c(-c3ccccc3O)[nH][nH]c2=O)cc1 (stereo unspecified),?,56%,15%[10 µM],?,?,7.9µM*
O=C(COC(=O)CCSc1ccc(Cl)cc1)NCc1ccccc1Cl,9%,-12%,.,16µM*,i,6%
COc1ccccc1-c1cc(C(F)(F)F)nc(S(=O)(=O)CCCC(=O)O)n1,18µM*,?,-1%,-81%,?,-46%
N#CC1(c2cccc(C(=O)Nc3cc(Oc4ccc5nc(NC(=O)C6CC6)sc5n4)ccc3F)c2Cl)CC1,.,-10%,.,.,.,.
